Experimental data from PubChem BioAssay AID651818 (Broad Institute, 2012).
Potency and affinity values are given separately. Records with an inconclusive call do not appear. Where a call stands in place of a potency, no number is given. The source made the active and inactive calls. Rule as the data show it: inconclusive = activity change below about -55%; inactive = above that.

Assay: intracellular Trypanosoma cruzi inhibitors in host cells – cell-based, plate reader, cherry-pick samples, set 3, dose response (AID 651818)
Conditions: series mostly up to 10 µM
With `C[C@H](CO)N1C[C@H](C)[C@@H](CN(C)C(=O)Nc2ccc3c(c2)OCO3)Oc2c(NC(=O)C3CCOCC3)cccc2C1=O` the outcome was “inactive”.
For `Cc1cc(C(=O)Nc2cccc3c2O[C@@H](CN(C)C(=O)Nc2ccccc2)[C@@H](C)CN([C@H](C)CO)C3=O)n(C)n1`, the outcome was “inactive”.
For `C[C@H](CO)N1C[C@H](C)[C@@H](CN(C)S(=O)(=O)c2ccc(Cl)cc2)Oc2c(NC(=O)C3CC3)cccc2C1=O`, the outcome was “inactive”.
In the case of `C[C@@H]1CN([C@H](C)CO)C(=O)c2cccc(NC(=O)c3ccncc3)c2O[C@@H]1CN(C)Cc1ccc(C(=O)O)cc1`, the outcome is reported as “inactive”.
For `C[C@H](CO)N1C[C@H](C)[C@H](CN(C)S(C)(=O)=O)Oc2c(NS(=O)(=O)c3ccc(F)cc3)cccc2C1=O`, the outcome was “inactive”.
In the case of `C[C@@H]1CN([C@@H](C)CO)C(=O)c2cccc(NC(=O)c3ccncc3)c2O[C@@H]1CN(C)C`, the outcome is reported as “inactive”.
With `CNC[C@H]1Oc2c(NS(=O)(=O)c3cccs3)cccc2C(=O)N([C@@H](C)CO)C[C@@H]1C` the outcome was “inactive”.
With `C[C@@H]1CN([C@H](C)CO)C(=O)c2cccc(NS(=O)(=O)c3cn(C)cn3)c2O[C@@H]1CN(C)CC1CCCCC1` the outcome was “inactive”.
For `C[C@H](CO)N1C[C@H](C)[C@@H](CN(C)Cc2ccc3c(c2)OCO3)Oc2c(NS(=O)(=O)c3ccc(Cl)cc3)cccc2C1=O`, the outcome was “inactive”.
With `C[C@@H]1CN([C@@H](C)CO)C(=O)c2cccc(NC(=O)c3cnccn3)c2O[C@H]1CN(C)CC1CC1` the outcome was “inactive”.
For `C[C@@H]1CN([C@@H](C)CO)C(=O)c2cccc(NC(=O)c3cnccn3)c2O[C@@H]1CN(C)S(=O)(=O)c1cccs1`, the outcome was “inactive”.
With `C[C@@H]1CN([C@@H](C)CO)C(=O)c2cccc(NC(=O)Nc3ccccc3)c2O[C@@H]1CN(C)S(=O)(=O)c1cn(C)cn1` the outcome was “inactive”.
In the case of `Cc1noc(C)c1NC(=O)Nc1cccc2c1O[C@@H](CN(C)Cc1ccc(-c3ccccc3)cc1)[C@@H](C)CN([C@@H](C)CO)C2=O`, the outcome is reported as “inactive”.
With `COc1ccc(S(=O)(=O)N(C)C[C@H]2Oc3c(NS(=O)(=O)c4ccc(F)cc4)cccc3C(=O)N([C@H](C)CO)C[C@H]2C)cc1` the outcome was “inactive”.
For `COc1ccc(NC(=O)N(C)C[C@H]2Oc3c(NC(=O)C4CCCCC4)cccc3C(=O)N([C@H](C)CO)C[C@@H]2C)cc1`, the outcome was “inactive”.
With `Cc1noc(C)c1NC(=O)Nc1cccc2c1O[C@@H](CN(C)C(=O)NC1CCCCC1)[C@@H](C)CN([C@@H](C)CO)C2=O` the outcome was “inactive”.
In the case of `C[C@H](CO)N1C[C@H](C)[C@@H](CN(C)Cc2ccccc2)Oc2c(NS(C)(=O)=O)cccc2C1=O`, the outcome is reported as “inactive”.
For `C[C@H]1CN([C@@H](C)CO)C(=O)c2cccc(NC(=O)c3ccncc3)c2O[C@@H]1CN(C)S(=O)(=O)c1ccccc1`, the outcome was “inactive”.
For `C[C@H](CO)N1C[C@H](C)[C@@H](CN(C)S(=O)(=O)c2ccc(F)cc2)Oc2c(NC(=O)c3cnccn3)cccc2C1=O`, the outcome was “inactive”.
With `COc1ccc(NC(=O)N(C)C[C@H]2Oc3c(NC(=O)C4CCOCC4)cccc3C(=O)N([C@H](C)CO)C[C@@H]2C)cc1` the outcome was “inactive”.
For `CC(C)NC(=O)Nc1cccc2c1O[C@H](CN(C)Cc1ccc3c(c1)OCO3)[C@@H](C)CN([C@H](C)CO)C2=O`, the outcome was “inactive”.
For `Cc1ccc(S(=O)(=O)Nc2cccc3c2O[C@H](CN(C)C(=O)NC(C)C)[C@@H](C)CN([C@H](C)CO)C3=O)cc1`, the outcome was “inactive”.
